# Laboratory results as given in the supplement of paper PMC10849652.
# Of roughly 7,900 targets only a part is listed; those with a hit were picked by preference. About 0.6% of all pairs of compound and target were hits. A number with no mark means an inactive call.
# Legend:
# Assay in all cases: log2 fold change, soluble protein after heating vs DMSO (PISA); higher = thermal stabilisation; K562 cells, 10 uM, 30 min; active = over 0.2 and 3.5 SD of the protein, either way, in both replicates (recomputed)
# [1] = compound: CC1=C(C=C(C=C1)NC(=O)C2=CC(=CC=C2)C(C)(C)C#N)NC3=CC4=C(C=C3)N=CN(C4=O)C
# In short: (§1)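 Values are thermal stability changes relative to control samples and are taken from duplicates. They are stated as log2 fold changes. Before quantification by TMTpro 16plex LC-MS/MS with equalised channel sums, K562 cells at 2×10^6 cells/mL were treated with 10 μM compound for 30 min, heated in aliquots for 3 min across 48°C-58°C, pooled, extracted in PBS with 0.5% NP-40 at 4°C, and centrifuged at 21,000xg for 90 min to give the soluble supernatant.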
# [2] = compound: CC1=C(C=C(C=C1)NC(=O)C2=CC(=CC=C2)N(C)C)NC(=O)C3=CC=C(C=C3)O
# In short: as §1
# [3] = compound: CC1=CC=C(C=C1)SC2=C3C=C(SC3=CN=C2)C(=O)N
# In short: as §1
# [4] = compound: CC1=NC(=CC=C1)C2=C(N=C(N2)C(C)(C)C)C3=CC4=NC=CN=C4C=C3
# In short: as §1
# Nexturastat A = compound: CCCCN(Cc1ccc(C(=O)NO)cc1)C(=O)Nc1ccccc1 [Nexturastat A]
# In short: as §1
# vemurafenib = compound: CCCS(=O)(=O)Nc1ccc(F)c(C(=O)c2c[nH]c3ncc(-c4ccc(Cl)cc4)cc23)c1F [vemurafenib]
# In short: as §1
# [5] = compound: CCCS(=O)(=O)Nc1ccc(F)c(C(=O)c2c[nH]c3ncc(Cl)cc23)c1F
# In short: as §1
# [6] = compound: CCCc1cc(C)[nH]c(=O)c1CNC(=O)c1cc(-c2ccnc(N3CCN(C)CC3)c2)cc2c1cnn2C(C)C
# In short: as §1
# givinostat = compound: CCN(CC)Cc1ccc2cc(COC(=O)Nc3ccc(C(=O)NO)cc3)ccc2c1 [givinostat]
# In short: as §1
# barasertib = compound: CCN(CCCOc1ccc2c(Nc3cc(CC(=O)Nc4cccc(F)c4)[nH]n3)ncnc2c1)CCOP(=O)(O)O [barasertib]
# In short: as §1
# [7] = compound: CC[C@@H]1C(=O)N(C)c2cnc(Nc3ccc(C(=O)NC4CCN(C)CC4)cc3OC)nc2N1C1CCCC1
# In short: as §1
# volasertib = compound: CC[C@@H]1C(=O)N(C)c2cnc(Nc3ccc(C(=O)N[C@H]4CC[C@H](N5CCN(CC6CC6)CC5)CC4)cc3OC)nc2N1C(C)C [volasertib]
# In short: as §1
# [8] = compound: CC[C@H](C)N1C=C(C2=C(C=C(C=C21)C3=CN=C(C=C3)N4CCNCC4)C(=O)NCC5=C(C=C(NC5=O)C)C)C
# In short: as §1
# epoxomicin = compound: CC[C@H](C)[C@@H](C(=O)N[C@@H]([C@@H](C)O)C(=O)N[C@@H](CC(C)C)C(=O)[C@]1(CO1)C)NC(=O)[C@H]([C@@H](C)CC)N(C)C(=O)C [epoxomicin]
# In short: as §1
# [9] = compound: CCn1c(C(=O)N(C2CC2)C2CC2)cc2c3c(ncn3C)c(Nc3cc(C)n(C)n3)nc21
# In short: as §1
# [10] = compound: CCn1cc(-c2ccnc3[nH]c(-c4cccc(CN(C)C)c4)cc23)c(-c2ccc(NC(=O)N(C)C)cc2)n1
# In short: as §1
# [11] = compound: CN(C)CC(=O)Nc1ccc2[nH]c(=O)c3ccccc3c2c1
# In short: as §1
# rosiglitazone = compound: CN(CCOC1=CC=C(C=C1)C[C@H]2C(=O)NC(=O)S2)C3=CC=CC=N3 (racemic) [rosiglitazone]
# In short: as §1
# [12] = compound: CN1C2=C(C3=C1C(=O)N(N=C3)CC4=CC(=CC=C4)N)SC(=C2)S(=O)C
# In short: as §1
# [13] = compound: CN1CCC(CNc2ccc3ncc(-c4cccc(OC(F)(F)F)c4)n3n2)CC1
# In short: as §1
# Chain of UniProt O95433 (O95433 whole entry, looked up): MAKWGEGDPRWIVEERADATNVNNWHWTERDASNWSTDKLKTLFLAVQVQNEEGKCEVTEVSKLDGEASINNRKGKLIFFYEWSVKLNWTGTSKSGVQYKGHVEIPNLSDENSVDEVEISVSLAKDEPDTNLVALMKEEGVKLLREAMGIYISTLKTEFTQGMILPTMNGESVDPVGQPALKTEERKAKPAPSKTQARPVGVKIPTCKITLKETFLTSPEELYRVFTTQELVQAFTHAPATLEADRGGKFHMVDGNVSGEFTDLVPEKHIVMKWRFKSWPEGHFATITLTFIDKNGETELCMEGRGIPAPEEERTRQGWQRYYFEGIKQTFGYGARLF
# Chain of UniProt P31751 (P31751 whole entry, looked up): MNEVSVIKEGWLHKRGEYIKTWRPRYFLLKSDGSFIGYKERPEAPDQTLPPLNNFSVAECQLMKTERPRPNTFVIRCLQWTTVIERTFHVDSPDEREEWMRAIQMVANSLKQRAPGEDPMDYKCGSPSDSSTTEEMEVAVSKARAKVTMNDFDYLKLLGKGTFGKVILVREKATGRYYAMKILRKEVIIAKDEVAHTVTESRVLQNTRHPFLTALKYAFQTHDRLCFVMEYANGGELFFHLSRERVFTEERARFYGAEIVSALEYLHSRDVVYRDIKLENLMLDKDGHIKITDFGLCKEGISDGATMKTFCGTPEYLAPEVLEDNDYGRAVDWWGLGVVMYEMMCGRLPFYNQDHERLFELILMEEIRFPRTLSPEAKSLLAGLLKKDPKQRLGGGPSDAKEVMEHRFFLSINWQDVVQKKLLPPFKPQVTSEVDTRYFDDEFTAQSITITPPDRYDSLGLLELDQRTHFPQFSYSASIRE
# Chain of UniProt Q9UII2 (Q9UII2 whole entry, looked up): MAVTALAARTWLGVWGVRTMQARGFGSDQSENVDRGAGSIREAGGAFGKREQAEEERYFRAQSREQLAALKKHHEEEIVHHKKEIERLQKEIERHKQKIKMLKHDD
# Chain of UniProt Q16186 (Q16186 whole entry, looked up): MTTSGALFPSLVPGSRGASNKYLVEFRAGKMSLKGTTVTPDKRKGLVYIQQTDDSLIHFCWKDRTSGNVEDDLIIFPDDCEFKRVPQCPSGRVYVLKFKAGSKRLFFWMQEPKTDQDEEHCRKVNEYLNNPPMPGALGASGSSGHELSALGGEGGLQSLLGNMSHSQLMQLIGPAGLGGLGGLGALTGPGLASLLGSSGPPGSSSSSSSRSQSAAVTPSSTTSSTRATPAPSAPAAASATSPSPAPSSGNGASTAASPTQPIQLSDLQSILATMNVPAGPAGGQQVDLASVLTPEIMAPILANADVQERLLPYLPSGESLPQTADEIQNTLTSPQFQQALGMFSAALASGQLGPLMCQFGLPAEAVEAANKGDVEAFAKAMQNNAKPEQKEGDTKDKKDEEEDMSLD
# Chain of UniProt P49189 (P49189 whole entry, looked up): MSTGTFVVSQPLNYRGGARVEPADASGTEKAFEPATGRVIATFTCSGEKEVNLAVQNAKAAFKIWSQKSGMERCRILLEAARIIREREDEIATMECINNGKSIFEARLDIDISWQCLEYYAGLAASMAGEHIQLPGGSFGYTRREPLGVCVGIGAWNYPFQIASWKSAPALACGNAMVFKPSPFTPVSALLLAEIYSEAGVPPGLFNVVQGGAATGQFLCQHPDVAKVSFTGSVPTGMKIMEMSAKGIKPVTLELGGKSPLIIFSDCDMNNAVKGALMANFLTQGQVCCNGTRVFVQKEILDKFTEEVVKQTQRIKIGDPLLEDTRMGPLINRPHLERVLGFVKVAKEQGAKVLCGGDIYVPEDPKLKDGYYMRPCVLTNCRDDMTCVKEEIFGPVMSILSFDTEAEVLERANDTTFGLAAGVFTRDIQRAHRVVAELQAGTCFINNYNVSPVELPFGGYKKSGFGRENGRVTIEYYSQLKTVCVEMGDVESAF
# Chain of UniProt P36405 (P36405 whole entry, looked up): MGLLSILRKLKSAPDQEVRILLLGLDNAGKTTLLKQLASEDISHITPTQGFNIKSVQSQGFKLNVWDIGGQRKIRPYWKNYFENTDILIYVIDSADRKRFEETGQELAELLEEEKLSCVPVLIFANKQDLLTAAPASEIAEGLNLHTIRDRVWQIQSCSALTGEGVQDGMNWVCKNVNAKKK
# Chain of UniProt Q6QNY0 (Q6QNY0 whole entry, looked up): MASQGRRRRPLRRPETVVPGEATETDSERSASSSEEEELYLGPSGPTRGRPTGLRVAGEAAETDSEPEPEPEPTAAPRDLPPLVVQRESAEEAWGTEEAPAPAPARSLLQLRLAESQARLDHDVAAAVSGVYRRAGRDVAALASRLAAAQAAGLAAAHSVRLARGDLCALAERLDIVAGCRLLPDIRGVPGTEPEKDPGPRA
# Chain of UniProt O60488 (O60488 whole entry, looked up): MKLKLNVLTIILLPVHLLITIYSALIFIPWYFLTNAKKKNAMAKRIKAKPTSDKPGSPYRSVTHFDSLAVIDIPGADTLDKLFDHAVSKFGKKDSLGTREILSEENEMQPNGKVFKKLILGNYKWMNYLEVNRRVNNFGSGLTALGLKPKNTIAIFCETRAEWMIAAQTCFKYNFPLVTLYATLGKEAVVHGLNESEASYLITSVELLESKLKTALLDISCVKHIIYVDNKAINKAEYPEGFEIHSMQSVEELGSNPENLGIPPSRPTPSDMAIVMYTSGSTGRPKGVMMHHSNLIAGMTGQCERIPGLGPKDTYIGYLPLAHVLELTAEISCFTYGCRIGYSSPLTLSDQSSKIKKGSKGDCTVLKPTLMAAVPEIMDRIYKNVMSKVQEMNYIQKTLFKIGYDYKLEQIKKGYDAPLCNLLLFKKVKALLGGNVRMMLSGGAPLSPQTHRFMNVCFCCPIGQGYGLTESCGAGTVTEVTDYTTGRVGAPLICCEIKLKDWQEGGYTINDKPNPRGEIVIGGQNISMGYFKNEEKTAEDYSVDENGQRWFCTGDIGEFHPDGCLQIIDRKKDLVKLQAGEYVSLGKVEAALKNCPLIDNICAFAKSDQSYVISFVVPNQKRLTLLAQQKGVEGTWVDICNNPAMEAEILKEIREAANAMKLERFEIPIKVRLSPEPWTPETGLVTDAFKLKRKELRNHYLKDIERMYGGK
# Chain of UniProt P18085 (P18085 whole entry, looked up): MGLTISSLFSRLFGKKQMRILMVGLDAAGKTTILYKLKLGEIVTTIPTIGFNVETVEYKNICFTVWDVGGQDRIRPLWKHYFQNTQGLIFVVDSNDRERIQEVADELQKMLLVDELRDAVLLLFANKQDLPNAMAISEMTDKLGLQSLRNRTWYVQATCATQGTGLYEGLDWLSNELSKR
# Chain of UniProt O43865 (O43865 whole entry, looked up): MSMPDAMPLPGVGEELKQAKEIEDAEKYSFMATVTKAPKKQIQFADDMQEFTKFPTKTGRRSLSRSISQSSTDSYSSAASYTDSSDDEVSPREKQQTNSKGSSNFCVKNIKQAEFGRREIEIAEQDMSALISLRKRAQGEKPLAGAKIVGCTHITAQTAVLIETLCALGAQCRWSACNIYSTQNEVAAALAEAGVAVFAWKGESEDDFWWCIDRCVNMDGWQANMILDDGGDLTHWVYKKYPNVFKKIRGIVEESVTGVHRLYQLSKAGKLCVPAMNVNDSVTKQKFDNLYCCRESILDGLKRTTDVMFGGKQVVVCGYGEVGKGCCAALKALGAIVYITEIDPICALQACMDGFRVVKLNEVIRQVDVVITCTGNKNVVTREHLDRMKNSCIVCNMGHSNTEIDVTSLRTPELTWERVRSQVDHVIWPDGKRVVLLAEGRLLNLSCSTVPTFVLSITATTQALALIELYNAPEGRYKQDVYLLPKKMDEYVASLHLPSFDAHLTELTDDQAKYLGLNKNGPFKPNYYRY
# Chain of UniProt Q9H8Y5 (Q9H8Y5 whole entry, looked up): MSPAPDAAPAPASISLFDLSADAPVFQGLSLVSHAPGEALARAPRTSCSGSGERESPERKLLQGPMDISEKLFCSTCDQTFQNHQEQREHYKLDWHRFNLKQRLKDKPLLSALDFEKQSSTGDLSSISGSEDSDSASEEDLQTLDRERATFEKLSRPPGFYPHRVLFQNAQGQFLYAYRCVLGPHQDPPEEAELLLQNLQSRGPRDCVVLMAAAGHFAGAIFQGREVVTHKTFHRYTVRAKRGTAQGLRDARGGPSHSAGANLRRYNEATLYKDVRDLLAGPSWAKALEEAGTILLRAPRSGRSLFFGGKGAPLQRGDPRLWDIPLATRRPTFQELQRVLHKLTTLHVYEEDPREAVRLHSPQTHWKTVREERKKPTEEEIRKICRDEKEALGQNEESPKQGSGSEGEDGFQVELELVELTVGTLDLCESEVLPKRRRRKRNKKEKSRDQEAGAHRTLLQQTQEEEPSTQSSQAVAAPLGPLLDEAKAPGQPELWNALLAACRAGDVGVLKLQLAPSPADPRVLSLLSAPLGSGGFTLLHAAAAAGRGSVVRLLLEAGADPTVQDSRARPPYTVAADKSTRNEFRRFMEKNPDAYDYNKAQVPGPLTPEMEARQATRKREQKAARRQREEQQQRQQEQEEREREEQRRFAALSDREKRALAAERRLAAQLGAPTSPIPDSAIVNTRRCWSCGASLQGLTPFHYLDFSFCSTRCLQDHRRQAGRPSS
# Chain of UniProt Q9BR61 (Q9BR61 whole entry, looked up): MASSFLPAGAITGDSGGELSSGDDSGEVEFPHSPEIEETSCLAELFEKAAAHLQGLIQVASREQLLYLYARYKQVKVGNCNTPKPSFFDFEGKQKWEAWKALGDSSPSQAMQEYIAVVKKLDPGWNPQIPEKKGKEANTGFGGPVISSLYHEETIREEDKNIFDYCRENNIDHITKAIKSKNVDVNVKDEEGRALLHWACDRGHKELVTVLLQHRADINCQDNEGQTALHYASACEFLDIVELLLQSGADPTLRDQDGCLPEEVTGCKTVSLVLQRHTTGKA
# Chain of UniProt P53680 (P53680 whole entry, looked up): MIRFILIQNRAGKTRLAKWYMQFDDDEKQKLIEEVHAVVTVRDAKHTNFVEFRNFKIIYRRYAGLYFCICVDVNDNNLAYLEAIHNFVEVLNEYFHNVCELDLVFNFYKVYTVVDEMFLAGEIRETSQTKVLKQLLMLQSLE
Target,log2 fold change [1],log2 fold change [2],log2 fold change [3],log2 fold change [4],log2 fold change (Nexturastat A),log2 fold change (vemurafenib),log2 fold change [5],log2 fold change [6],log2 fold change (givinostat),log2 fold change (barasertib),log2 fold change [7],log2 fold change (volasertib),log2 fold change [8],log2 fold change (epoxomicin),log2 fold change [9],log2 fold change [10],log2 fold change [11],log2 fold change (rosiglitazone),log2 fold change [12],log2 fold change [13]
ATP5IF1 (UniProt Q9UII2),-0.035,0.009,-0.005,0.021,-0.041,-0.078,-0.043,-0.022,-0.005,0.026,-0.149,0.141,-0.078,-0.041,0.021,0.013,-0.13,-0.02,-0.04,0.037
ALDH9A1 isoform 3 (UniProt P49189),0.01,0.012,0.03,0.01,-0.049,0.006,0.006,-0.019,-0.005,0.01,0,-0.003,-0.048,0.011,0.003,-0.025,-0.01,-0.004,-0.065,-0.027
ARL3 (UniProt P36405),-0.016,0.018,0.016,0.025,-0.063,0.002,0.059,-0.033,0.005,-0.022,0.036,0.046,0.001,-0.01,-0.001,-0.005,-0.014,0.008,-0.098,-0.018
AP2S1 (UniProt P53680),0.009,-0.028,-0.036,0.037,-0.038,0.002,0.03,0.007,-0.015,-0.034,0.035,0.018,-0.024,-0.022,0.023,-0.008,-0.071,0.02,-0.005,0.037
ARF4 (UniProt P18085),0.022,-0.014,0,0.012,-0.095,0.02,0.022,0.023,0.016,0.048,0.064,0.094,0.009,0.112,-0.008,0.014,0.041,-0.033,-0.076,0.097
ANKZF1 (UniProt Q9H8Y5),0.011,0,-0.055,-0.059,0.399,-0.011,-0.042,0.132,0.195,0.04,-0.063,-0.055,0.036,-0.001,-0.036,0.004,-0.076,-0.002,0.214,0.066
ADRM1 (UniProt Q16186),0.067,0.009,-0.013,0.024,0.104,-0.022,-0.028,0.01,0.034,-0.021,0.122,0.197,0.024,-0.083,0.04,-0.013,-0.006,0,0.045,0.062
ATP7B (UniProt P35670),-0.005,-0.113,0.028,0.032,-0.013,-0.001,0.032,0.036,-0.005,-0.02,-0.03,-0.043,0.06,0.103,0.061,-0.031,0.024,0.069,0.034,0.009
ACSL4 (UniProt O60488),0.018,-0.051,0.418 (active),-0.002,0.233,0.021,0.104,0.053,0.047,0.034,-0.15,-0.276,-0.051,0.024,-0.098,-0.029,0.092,1.17 (active),0.051,-0.229
AGRN (UniProt O00468),-0.089,-0.294,-0.031,0.014,-0.051,-0.025,-0.072,0.024,-0.011,0.011,0.042,-0.001,0.005,0.065,-0.018,0.053,0.016,-0.012,0.062,-0.02
AHSA1 (UniProt O95433),-0.014,0.006,0,0.062,-0.019,0.029,0.036,-0.024,-0.015,0.027,-0.085,-0.228 (active),0.038,0.023,0,-0.052,0,0.027,-0.06,0.038
BLOC1S3 (UniProt Q6QNY0),-0.03,0.049,0.046,0.052,-0.031,-0.049,-0.029,-0.058,-0.016,0.021,0.024,0.018,-0.04,-0.011,0.005,-0.017,0.058,0.048,-0.062,-0.01
BAIAP2 isoform 4 (UniProt Q9UQB8),0.034,,,,,,,,,,,,,,,,,,,
AHCYL1 (UniProt O43865),-0.103,0.003,-0.061,0.011,0.014,-0.029,-0.015,-0.039,-0.026,-0.036,0.021,0.036,-0.099,-0.007,-0.027,-0.097,0.018,0.018,-0.115,-0.063
AKT2 (UniProt P31751),0.018,0.033,0.006,0.019,0.069,-0.007,0.015,-0.017,0.069,0.079,-0.017,-0.253,0.128,0.079,-0.061,-0.175,-0.026,0.082,-0.038,-0.119
ACBD6 (UniProt Q9BR61),0.039,-0.04,0.139,0.067,0.28,0.029,0.022,0.127,-0.011,0.018,-0.032,-0.473 (active),0.103,0.05,0.01,-0.11,0.141,0.363,-0.099,0.046
ATR (UniProt Q13535),-0.012,-0.022,0.013,-0.126,0.005,0.035,-0.001,0.015,0.039,0.037,-0.063,-0.197,-0.02,0.048,-0.071,-0.041,0.052,0.049,-0.017,0
